Screening data (PubChem BioAssay)
Rows were chosen to be rich in hits. Some 3.4% of all compounds tested hit in one or more screens of this group.
TEAD-YAP block: TEAD-YAP interaction inhibition. HEK-TIYL cells, TEAD-Gal4/YAP UAS-luciferase luminescence. inhibition, % at 9.12 µM. hit rate 1.4% among 640,000. AID 1259422; in the data active means inhibition above about 32%;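 further: 0% = median of test compound wells and 100% = reference inhibitor wells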
MITF inh: human MITF inhibition, primary screen. O75030. AlphaScreen MITF homodimerization, bead proximity signal. inhibition, % at 2.6 µM. hit rate 0.91% among 650,000. AID 1259374; in the data active means inhibition above about 50%;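 further: 0% = vehicle wells with protein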
FBW7 activator: human FBW7 E3 ligase activation, primary screen; normalized activity (activation), % at 26.1 µM; AlphaScreen FBW7–phospho-cyclin E peptide binding, activator screen; hit rate 0.13% among 650,000; in the data active means normalized activity above about 1.9%;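 further: purified mutant Fbw7 with reduced substrate affinity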
GPR151 ag: activators of human GPR151 | activation, % at 11.2 µM | hit rate 1% among 650,000 | Q8TDV0 | PathHunter beta-arrestin GPR151 cells, luminescence; in the data active means activation above about 4.9%;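 further: 0% = median of compound wells and 100% = cells with positive control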
Target sequence (Q8TDV0 whole entry, looked up): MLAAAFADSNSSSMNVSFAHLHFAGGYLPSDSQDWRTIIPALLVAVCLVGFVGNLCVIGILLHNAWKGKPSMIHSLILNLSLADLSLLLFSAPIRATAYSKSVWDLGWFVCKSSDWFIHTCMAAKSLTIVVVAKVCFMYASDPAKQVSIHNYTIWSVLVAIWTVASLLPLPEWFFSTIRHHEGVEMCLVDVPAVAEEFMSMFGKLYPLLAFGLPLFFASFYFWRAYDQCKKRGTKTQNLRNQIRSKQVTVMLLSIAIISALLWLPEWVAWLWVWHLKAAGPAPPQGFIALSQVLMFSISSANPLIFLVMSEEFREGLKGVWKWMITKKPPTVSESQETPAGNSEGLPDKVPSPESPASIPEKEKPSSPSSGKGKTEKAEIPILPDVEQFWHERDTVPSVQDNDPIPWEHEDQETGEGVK
* marks the source's active call; other numbers are inactive results.

SMILES	TEAD-YAP block	MITF inh	FBW7 activator	GPR151 ag
O=C(Cn1c(=O)[nH]c2ccccc21)NCc1ccc2c(c1)OCO2	75*	6	0	-6
O=C1OC(c2cccc(Cl)c2)=N/C1=C\c1ccccc1	73*	-9	0	-8
CCCCN(C)C(=O)CSc1nc2ccccc2c(=O)n1CC1CCC(C(=O)NCCc2ccccc2)CC1 (configuration not stated)	-19	20	1.9*	-2
COC(=O)C1=CN(C2CCCC2)C=C(C(=O)OC)C1c1ccc(F)cc1	7	13	3.1*	-1
COc1ccc(-c2noc(CN(Cc3ccccn3)CC3CCCO3)n2)c(OC)c1OC (configuration not stated)	39*	-4	0	1
Cc1cccc(N2C(=O)NC(=O)/C(=C\c3cccn3C)C2=O)c1	4	-14	0	2
COc1ccccc1C(=O)NNC(=O)c1cccc(O)c1	79*	0	0	-2
Cc1ccc(NC(=S)N(Cc2cccs2)C2CCCC2)cc1	-8	-5	0	0
Cc1ccc(NC(=O)/C(C#N)=C/c2ccccc2O)cc1	49*	-16	0	2
O=C(Cn1c(=O)oc2ccccc21)NCc1ccc(F)cc1	-4	15	0	1
COc1ccc(S(=O)(=O)/N=C2/C=C(Nc3ccccc3)C(=O)c3ccccc32)cc1	-11	28	0	-1
O=C1C(=O)N(CCc2ccccc2)c2ccc(Br)cc21	27	17	0	1
Cc1cc(C(=O)CN2C(=O)C3CC=CCC3C2=O)c(C)n1CC1CCCO1 (configuration not stated)	36*	-2	0	1
O=C(CSc1cc(N2CCCC2)ncn1)c1ccccc1	76*	18	0	-9
N[C@@H](Cc1ccc(Cl)cc1)c1nc2ccc(-c3cn[nH]c3)cc2c(=O)[nH]1	86*	13	-1	-1
C=CCN(c1ccccc1)S(=O)(=O)c1ccc(F)c(C(=O)NCC(OC)OC)c1	3	8	0	1
CC(C)n1cnc2c(NCc3nc4ccccc4[nH]3)nc(-c3cccc(N)c3)nc21	84*	3	0	2
CC(C)(C)CC(=O)N1CCc2cc(-c3csc(NC(=O)c4cccnc4)n3)ccc21	36*	2	0	0
CCCCOC(=O)c1cccc(NC(=O)COc2ccc(Br)cc2Br)c1	58*	-4	0	0
O=C1C(=O)c2cc([N+](=O)[O-])ccc2-c2ccc([N+](=O)[O-])cc21	53*	15	-1	1
COc1ccccc1/C=C1/SC(=S)N(CCCCCC(=O)O)C1=O	58*	2	0	-1
COc1ccc2c(c1)CC(c1nc3ncc(-c4ccnc(N)n4)cc3[nH]1)CO2 (configuration not stated)	22	18	0	-1
COC(=O)c1ccc2c(c1)N(Cc1cc(OC)cc(OC)c1)C(=O)C(F)(F)O2	3	13	0	-1
CN1CCN(CCOCCOc2c(Cl)cc(Cl)cc2Cl)CC1	10	44	0	-1
COc1ccc(OC)c(C(=O)COC(=O)/C(C#N)=C/c2ccc(N(C)C)cc2)c1	-3	7	0	0
SMILES	TEAD-YAP block	MITF inh	FBW7 activator	GPR151 ag
COc1ccc(-c2noc(CC(=O)Nc3ccc(F)c(Cl)c3)n2)cc1	-1	18	0	-1
COc1ccc(-c2cc(Nc3ccc(Oc4ccccc4)cc3)nc(N)n2)cn1	44*	6	0	2
Nc1ccc(OCC[n+]2ccc(CCS(=O)(=O)O)cc2)cc1	-8	0	0	1
Nc1ncn([C@@H]2O[C@H](CO)[C@@H](O)[C@H]2O)c(=O)n1	83*	-10	0	2
CC(C)n1cnc2c(NC3CCN(Cc4ccccc4)CC3)nc(-c3ccc(C(=O)NC4CC4)cc3)nc21	52*	1	0	2
O=S(=O)(c1ccc2c(c1)OCCO2)N1CCCC(N2CCOCC2)C1 (configuration not stated)	-8	2	0	1
FC(F)(F)c1cccc(CNc2nc(Nc3cccnc3)nc3c2ncn3-c2ccsc2)c1	56*	10	0	0
c1ccc2sc(COc3ncnc4ccccc34)nc2c1	-6	-1	0	-1
c1cncc(CNc2nc(NCCN3CCOCC3)c3ncn(C4CCCCC4)c3n2)c1	9	11	0	1
O=C(NCc1ccccc1)C1CCN(c2nccs2)CC1	-5	-17	0	-1
CCn1nc(-c2cccc(Cl)c2)nc2c(=O)n(C)c(=O)nc1-2	-52	-12	0	-9
Cc1cc(C(=O)COC(=O)c2ccc(-n3cnnn3)cc2)c(C)n1CCc1ccccc1	9	7	0	3
CC(=O)c1cn(CC(=O)Nc2ccc(C)cc2C)c2ccccc12	40*	2	0	0
CCOc1ccccc1N1CCN(Cc2cc(OC)c(O)c(OC)c2)CC1	-2	27	0	1
CNC(=O)c1ccccc1Nc1cc(Nc2ccc(C(=O)NC[C@H](O)C(=O)N(C)C)cc2OC)ncc1C(F)(F)F	17	29	0	-1
CC(C)N(Cc1nc(-c2ccccc2)no1)C(=O)CN1C(=O)c2ccccc2C1=O	-3	1	0	0
COc1cc(/C=C2\SC(N3CCOCC3)=NC2=O)ccc1O	54*	-4	0	-2
COCCNCCCCOc1ccc(C)cc1[N+](=O)[O-]	-3	17	0	-1
Cc1[nH]n(-c2ccccc2)c(=O)c1C=Nc1ccc(N(C)C)cc1	21	63*	0	0
Cc1ccc(C(=O)Nc2ccc(N3CCC(NCC4CCCO4)CC3)cc2)c(C)c1 (configuration not stated)	-3	24	0	0
O=C(Nc1ccccc1)c1ccc2nc(Nc3ccc4ncccc4c3)sc2c1	-40	-2	0	2
CCOc1cc(C(=O)Nc2sccc2C(N)=O)cc(OCC)c1OCC	36*	2	0	1
CCCCOC(=O)CSC1=C(C#N)C(c2ccccc2)CC(=O)N1 (configuration not stated)	45*	13	0	2
CC(C)n1cnc2c(NCc3nc4ccccc4[nH]3)nc(Nc3ccc(-n4ccnc4)cc3)nc21	46*	13	0	-1
Cn1c(=O)c2c(nc(SCc3ccccn3)n2C)n(C)c1=O	13	13	0	0
Cc1cc(/C=C2\C(=O)NC(=O)N(c3cccc(F)c3)C2=O)c(C)n1C	1	55*	0	1
CN1CCN(c2ccc(-c3nc(NCCO)c4ncn(-c5ccccc5)c4n3)cc2)CC1	73*	-11	0	0
O=[N+]([O-])c1cc(CN2CCCCC2)c(O)c2ncccc12	4	73*	-1	-2
